Screening data as filed in PubChem.
Compounds with a hit are over-represented: about 3.2% of the library has one in this group of screens.
pS6 MEF inh: Acumen qHTS Assay for Inhibitors of the mTORC1 Signaling Pathway in MEF (Tsc2-/-, p53-/-) Cells: Sytravon; Tsc2-/- p53-/- MEF, phospho-rpS6 immunofluorescence/PI, 24 h; Potency, µM (series often up to 38.3 µM), without a hit: at the highest dose activity change, negative = inhibition, actives largely listed as inhibitors; 44,000 tested, 0.78% active;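 further: potency means the concentration at half of the fitted maximal effect; plate controls were DMSO for no effect and rapamycin for full effect; nearly all actives have a fitted effect of over 50% in size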
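Plate MEFs (Tsc2-/-, p53-/-, empty vector) in DMEM/10% FBS; after 24 h add compound, incubate 24 h at 37 degree Celsius; fix in PFA/TX-100, block, stain phospho-rpS6 and 10 uM PI; scan at 488 nm; report % positive cells.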
PMP22 txn: Cell-based coincidence reporter assay to measure PMP22 gene transcription in S16 Pmp22-F2sN cells - Primary screen. S16 Pmp22-F2sN Schwann cells, FLuc/NLuc coincidence luminescence, 24 h. Potency, µM (highest dose often 57.5 µM), for the others: top-dose activity change, negative = inhibition, most hits filed as inhibitors. 43,000 tested, 2% active. AID 1508649, 2021; active means clear falling dose curves in both reporters; inconclusive means both reporters move, but less clearly or upward; inactive means either reporter flat; the % is the NLuc reporter signal; further: potency means the concentration at half of the fitted maximal effect; on the % scale 0 is the no-effect control and ±100 the full control effect
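S16 Schwann cells carrying FLuc/NLuc coincidence reporter in the Pmp22 3' UTR treated with compound 24 h at 37C; FLuc then NLuc luminescence read sequentially by dual-luciferase reagents.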
S16 viability: Cell viability qHTS assay in S16 Pmp22-F2sN cells. S16 Pmp22-F2sN Schwann cells (luciferase reporters placed in the Pmp22 gene) viability, CellTiter-Glo, 24 h. 43,000 tested, 0.48% active. Potency, µM (doses to about 57.5 µM), without a hit: top-dose activity change, negative = cytotoxicity, usual class: cytotoxic; further: potency means the concentration at half of the fitted maximal effect; on the % scale 0 is the no-effect control and ±100 the full control effect; nearly all actives have a fitted effect of over 65% in size
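Luminescence from CellTiter-Glo, read by CCD camera after a 15 min room-temperature incubation, served as the viability signal. Reporter Schwann cells (S16 Pmp22-F2sN) had been treated with pin-transferred compounds for 24 h at 37C.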
p53null 39C kill: qHTS Screen for Compounds that Selectively Target Cancer Cells with p53 Mutations: Cytotoxicity of p53 Null Cells at the Nonpermissive Temperature; H1299 p53-null (neo) cells, 39C, ATPlite viability, 24 h; Potency, µM (series often up to 46.1 µM), for the others: at the highest dose activity, negative = cell killing, most hits filed as cytotoxic; AID 904, 2007; 55,000 tested, 0.97% active;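 further: potency means the concentration at half of the fitted maximal effect; 0% = DMSO only and -100% = full killing by 100 µM tamoxifen; nearly all actives have a fitted effect of over 50% in size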
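Luminescent ATP signal reported cell survival after H1299 lines (neo, p53 null; or p53 A138V) received up to 46 uM compound and 24 hr incubation at 39C.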
p53null 32C tox: qHTS Screen for Compounds that Selectively Target Cancer Cells with p53 Mutations: Cytotoxicity of p53 Null Cells at the Permissive Temperature; H1299-neo p53 null cells, ATP luminescence, 24 h, 32C; Potency, µM (series often up to 46.1 µM), for inactives: at the highest dose activity change, negative = cytotoxicity, most hits filed as cytotoxic; 55,000 tested, 0.62% active; AID 903, 2007;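 further: potency means the concentration at half of the fitted maximal effect; 0% = DMSO only and -100% = full killing by 100 µM tamoxifen; nearly all actives have a fitted effect of over 55% in size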
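ATP-content luminescence in p53-null H1299-neo cells after 24 h compound exposure (up to 46 uM) at 32C permissive temperature; 0% and 100% killing set by DMSO and 100 uM tamoxifen; Hill-equation AC50.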
NLuc saturating: Biochemical NLuc saturation counterscreen for small molecule modulators of PMP22 gene expression - Nano-Glo assay; shares compounds with PMP22 txn; Secreted NLuc enzyme (filtered S16 cell medium), Nano-Glo luminescence; Potency, µM (series often up to 57.5 µM), without a hit: at the highest dose activity change, negative = inhibition, most hits filed as inhibitors; 690 tested, 4% active; AID 1508638, 2021; further: potency means the concentration at half of the fitted maximal effect; on the % scale 0 is the no-effect control and ±100 the full control effect
NLuc Km ctr: Biochemical coelenterazine-based NLuc counterscreen for small molecule modulators of PMP22 gene expression - Km assay | shares compounds with PMP22 txn | secreted NLuc enzyme, coelenterazine luminescence, Km conditions | 690 tested, 5% active | Potency, µM (top dose mostly 57.5 µM), for inactives: top-dose activity change, negative = inhibition, actives largely listed as inhibitors; further: potency means the concentration at half of the fitted maximal effect; on the % scale 0 is the no-effect control and ±100 the full control effect
FLuc counter: Biochemical FLuc counterscreen for small molecule modulators of PMP22 gene expression | shares compounds with PMP22 txn | purified P. pyralis FLuc, luminescence, 10 min | AID 1508640, 2021 | 690 tested, under 10 active | Potency, µM (top dose mostly 57.5 µM), for inactives: at the top dose activity, negative = inhibition, usual class: inhibitors; further: % of control where 0% means no effect
Target sequence (P08659 whole entry, looked up): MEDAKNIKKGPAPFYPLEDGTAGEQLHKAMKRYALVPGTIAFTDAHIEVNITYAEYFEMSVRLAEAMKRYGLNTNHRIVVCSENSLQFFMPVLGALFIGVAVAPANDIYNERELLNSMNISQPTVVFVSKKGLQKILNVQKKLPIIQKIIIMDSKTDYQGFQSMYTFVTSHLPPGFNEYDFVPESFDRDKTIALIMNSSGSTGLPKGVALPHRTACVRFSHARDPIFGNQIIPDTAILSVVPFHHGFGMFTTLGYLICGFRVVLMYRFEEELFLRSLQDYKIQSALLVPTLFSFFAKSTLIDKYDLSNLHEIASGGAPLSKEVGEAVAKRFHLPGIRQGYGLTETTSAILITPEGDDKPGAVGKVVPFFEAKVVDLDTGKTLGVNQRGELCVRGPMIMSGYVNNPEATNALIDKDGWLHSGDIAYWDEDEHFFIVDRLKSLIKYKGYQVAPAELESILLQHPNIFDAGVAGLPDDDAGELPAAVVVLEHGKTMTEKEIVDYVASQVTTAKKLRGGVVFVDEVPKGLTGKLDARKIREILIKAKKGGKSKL
S16 viab conf: Cell viability qHTS assay in S16 Pmp22-F2sN cells - Confirmatory screen. shares compounds with PMP22 txn. S16 Schwann cells viability, CellTiter-Glo ATP luminescence, 24 h. Potency, µM (titrated, usually from 57.5 µM), without a hit: top-dose activity change, negative = viability loss, hits mostly cytotoxic. 690 tested, 7% active; further: potency means the concentration at half of the fitted maximal effect; on the % scale 0 is the no-effect control and ±100 the full control effect
PMP22 txn conf: Cell-based coincidence reporter assay to measure PMP22 gene transcription in S16 Pmp22-F2sN cells - Confirmatory screen; shares compounds with PMP22 txn; S16 Schwann cells Pmp22-F2sN, dual luciferase, 24 h; Potency, µM (doses to about 57.5 µM), without a hit: at the top dose activity change, negative = inhibition, most hits filed as inhibitors; 690 tested, 22% active; AID 1508646, 2021; active means clear falling dose curves in both reporters; inconclusive means both reporters move, but less clearly or upward; inactive means either reporter flat; the % is the FLuc reporter signal; further: potency means the concentration at half of the fitted maximal effect
PMP22 prot conf: Cell-based HiBiT reporter assay to measure PMP22 protein expression in S16 Pmp22-HiBiT cells - Confirmatory screen; shares compounds with PMP22 txn; S16 Schwann cells Pmp22-HiBiT, luminescence, 48 h; Potency, µM (doses to about 27.9 µM), for the others: at the top dose activity change, negative = inhibition, most hits filed as inhibitors; 95 tested, under 10 active; AID 1508647, 2021
Target sequence (P25094 whole entry, looked up): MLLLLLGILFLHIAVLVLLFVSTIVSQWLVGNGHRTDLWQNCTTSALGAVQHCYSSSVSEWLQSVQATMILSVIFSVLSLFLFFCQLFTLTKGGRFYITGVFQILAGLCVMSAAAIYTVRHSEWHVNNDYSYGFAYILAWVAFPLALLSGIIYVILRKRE
Starred values were filed as active, the others as inactive; ? = inconclusive; . = no result given; [ ] = remark or other dose. Unless noted, the call rests on the fitted dose curve; in most records, active means well fitted curve in the direction sought with a large enough effect; inconclusive means small, poorly fitted or top-dose-only effect, or another doubt; inactive means no such curve, though single readings can be large; an effect the other way counts as inactive or inconclusive.

SMILES	pS6 MEF inh	PMP22 txn	S16 viability	p53null 39C kill	p53null 32C tox	others
Nc1nn(-c2ccccc2)nc1C(=O)OCc1c(F)cccc1Cl	9.0%	-7.5%	?	-28.3%	12.7%
CCCCn1cc2c(c1-c1ccccc1Br)c(=O)n(C)c(=O)n2C	-4.0%	15µM*	3.7%	-13.9%	-0.1%	NLuc saturating=?;NLuc Km ctr=-15.4%;FLuc counter=-1.1%;S16 viab conf=0.2%;PMP22 txn conf=-41.4%
CCCCNc1nc2c(S(=O)(=O)c3ccc(Cl)cc3)nnn2c2ccsc12	4.9%	20µM*	-0.1%	-8.1%	0.3%	NLuc saturating=-13.9%;NLuc Km ctr=?;FLuc counter=3.7%;S16 viab conf=-2.9%;PMP22 txn conf=-19.1%
CCS(=O)(=O)c1nc(S(=O)(=O)c2ccc(Cl)cc2)c(NCc2ccccc2Cl)s1	-15.5%	4.8µM*	-25.8%	-0.2%	-1.5%	NLuc saturating=?;NLuc Km ctr=?;FLuc counter=8.1%;S16 viab conf=4.1%;PMP22 txn conf=-20.6%
O=S(=O)(c1ccc(Cl)cc1)c1nnn2c1nc(N1CCCCC1)c1sccc12	0.1%	?	1.9%	7.2%	-0.2%	NLuc saturating=?;NLuc Km ctr=0.6%;FLuc counter=5.2%;S16 viab conf=5.6%;PMP22 txn conf=?
COc1ccc(Cl)cc1NS(=O)(=O)c1cc(Br)cc2c1N(C(=O)C1CC1)CC2	-12.1%	-43.8%	2.8%	-0.4%	-0.1%
O=C(COc1ccc(F)cc1)Nc1ccc2nc(SCc3ccccc3)sc2c1	-12.9%	6.96µM*	17.0%	-1.8%	-10.4%	NLuc saturating=-0.6%;NLuc Km ctr=-1.0%;FLuc counter=8.5%;S16 viab conf=-5.8%;PMP22 txn conf=?
Cc1ccc(CN(Cc2ccco2)c2cnc(S(C)(=O)=O)nc2C(=O)Nc2ccc(Br)cc2)o1	0.6%	-10.2%	-12.8%	9.7%	5.5%
Cc1cc(C)c(Nc2ncnc3c2cnn3C)c(C)c1	?	?	?	9.6%	11.8%	NLuc saturating=-7.7%;NLuc Km ctr=-0.6%;FLuc counter=4.0%;S16 viab conf=-13.1%;PMP22 txn conf=-5.4%
O=C(CCS(=O)(=O)c1nc(-c2cccs2)cc(C(F)(F)F)n1)Nc1ccc(Br)cc1	?	6.45µM*	?	47.2%	5.1%	NLuc saturating=-7.2%;NLuc Km ctr=?;FLuc counter=-3.0%;S16 viab conf=?;PMP22 txn conf=10.9µM*;PMP22 prot conf=64.8%
CCc1ccccc1Nc1nn2c(=O)c3ccc(C(=O)NCc4ccccc4OC)cc3nc2s1	-0.8%	-20.4%	-4.5%	-13.5%	7.3%
COc1ccc(C2=NC(C)(C)N(CC(=O)Nc3cc(OC)cc(OC)c3)C2=O)cc1	-10.5%	-10.7%	0.8%	-5.0%	5.1%
CC(=O)Nc1cc(NC(C)=O)cc(-c2nc3ccccc3[nH]2)c1	-14.1%	7.27µM*	?	31.0%	5.4%	NLuc saturating=?;NLuc Km ctr=?;FLuc counter=-16.0%;S16 viab conf=15.9%;PMP22 txn conf=-7.4%
CCN1CCN(Cc2c(O)ccc3c(=O)c(Oc4ccccc4C(C)C)c(C(F)(F)F)oc23)CC1	1.8%	-18.5%	-2.4%	2.6%	9.1%
Cc1ccc(-n2c(SCc3ccccc3F)nc3[nH]ncc3c2=O)cc1Cl	-7.8%	?	-26.2%	?	48.2%
Cc1ccc(S(=O)(=O)c2nnn3c2nc(N2CCOCC2)c2sccc23)cc1C	-9.3%	13.4µM*	-7.6%	-12.9%	-5.3%	NLuc saturating=?;NLuc Km ctr=0.2%;FLuc counter=-8.8%;S16 viab conf=1.5%;PMP22 txn conf=-45.4%
Cc1cccc(Nc2nc3c(S(=O)(=O)c4ccc(Br)cc4)nnn3c3ccsc23)c1C	4.6%	11.9µM*	-4.4%	?	1.8%	NLuc saturating=-17.4%;NLuc Km ctr=?;FLuc counter=11.3%;S16 viab conf=7.0%;PMP22 txn conf=?
Cc1ccc(-n2c(C)cc(/C=C(\C#N)C(=O)Nc3ccc(C)c(C)c3)c2C)cc1	1.2%	-10.3%	-1.2%	-11.2%	5.2%[9.22 µM]
CCOc1ccc(CCNC(=O)C2CCCN(S(=O)(=O)N(C)c3ccc(F)cc3)C2)cc1 (configuration not stated)	-16.9%	11.4%	-5.1%	-22.3%	-1.6%
Cc1cccc(OCC(=O)Nc2ccc3nc(SCc4ccccc4)sc3c2)c1	-4.2%	16µM*	27.9%	?	1.4%	NLuc saturating=3.3%;NLuc Km ctr=4.4%;FLuc counter=1.0%;S16 viab conf=-0.8%;PMP22 txn conf=?
CC1CCN(S(=O)(=O)c2ccc3c(c2)N(CC(=O)NC(C)C)C(=O)CS3)CC1	3.7%	6.5%	-0.1%	-9.5%	-3.3%
CCCC(=O)Nc1nnc(SCc2cc(=O)c3ccc(C)cc3[nH]2)s1	?	6.77µM*	-22.2%	2.4%	-0.3%	NLuc saturating=?;NLuc Km ctr=?;FLuc counter=-12.2%;S16 viab conf=-22.9%;PMP22 txn conf=?
CCOC(=O)c1ccccc1NC(=O)n1ncc2cc(Cl)ccc21	1.6%	9.6%	-2.4%	-10.7%	1.0%
CC(Oc1ccccc1)C(=O)Nc1ccccc1C(=O)OCc1cc(=O)n2nc(C3CC3)sc2n1 (configuration not stated)	20.8%	6.48µM*	7.7%	3.5%	-5.8%	NLuc saturating=-9.7%;NLuc Km ctr=-2.5%;FLuc counter=-13.8%;S16 viab conf=4.6%;PMP22 txn conf=-11.0%
CCOC(=O)CSc1nc2ccc(Nc3nc(N4CCOCC4)nc(N4CCOCC4)n3)cc2s1	.	.	.	2.7%	0.4%
